Sampled rows, rich in hits. Any-hit rate of the full collection: about 6.6%.
MPTP block: blocks calcium-induced mitochondrial swelling | hit rate 1.4% among 360,000 | inhibition, % at 10 µM | AID 602449 | isolated mouse mitochondria, Ca2+ swelling absorbance, 30 min;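 active = inhibition of 50% or more, scaled per plate between neutral and stimulator controls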
Gli-Sufu block: Gli-Sufu pathway antagonism; Sufu-KO-LIGHT fibroblasts, Gli luciferase reporter luminescence; inhibition, % at 5 µM; hit rate 0.74% among 340,000; AID 588413;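 active = inhibition above about 55%, limit read from the data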
NR3A LBD binder: NR3A (human) ligand-binding domain modulation; Tm shift relative to glycine control, % at 25 µM; hit rate 2.5% among 340,000; NR3A LBD differential scanning fluorimetry, Tm shift; 0% = protein alone, 100% = glycine-bound protein;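 active = melting temperature shift of at least 10% of the positive control shift, at one fixed dose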
Mdm2 MdmX PPI: disrupts the human Mdm2-MdmX interaction | O15151+Q00987 | SaOS-2 split-luciferase Mdm2/MdmX complementation, luminescence | inhibition, % at 8 µM | hit rate 3% among 330,000 | AID 485346;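 active = inhibition of at least 50% at 8 µM in the primary screen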
Beta apoptosis: beta cell apoptosis inhibition | AID 435005 | protection from apoptosis, % (test concentration not listed) | INS-1E cytokine-induced death, ATP luminescence, 48 h; percent of positive-control rescue, neutral wells zero | hit rate 0.8% among 300,000;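 active = Every replicate reaches about 75%, or at least half do and their mean reaches it too, limit read from the data; inconclusive = At least half of replicates reach the limit but their mean does not; inactive = Under half of replicates reach the limit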;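 note: higher means more ATP so stronger rescue from cytokine killing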
CSC inhib: cancer stem cell inhibition; cancer stem cell-like cells viability, luminescence; hit rate 1.1% among 300,000; AID 2717; inhibition, % at 7.5 µM; in the data active = inhibition above about 75%; inconclusive = no clear call, values can overlap the other calls; tested in HMLE shEcad cells
Rh123 counter: membrane potential counter-screen of mitochondrial pore inhibitors. isolated mitochondria, Rhodamine 123 fluorescence. shares compounds with MPTP block. AID 624504. inhibition, % at 10 µM. hit rate 78% among 5,000; in the data active = inhibition above about 22%
MPTP abs DR: MPTP inhibition, dose response swelling confirmation. shares compounds with MPTP block. isolated mitochondria swelling, absorbance. IC50, µM. hit rate 58% among 780. AID 651561; in the data active = IC50 below about 20 µM
MPTP counter DR: active in counter-screen for permeability transition pore inhibitors; isolated mitochondria counterscreen, fluorescence read-out; shares compounds with MPTP block; IC50, µM; hit rate 49% among 780; in the data active = IC50 below about 80 µM
Numbers stand for hits; n = inactive; u = inconclusive; x = no result shown.

SMILES | MPTP block | Gli-Sufu block | NR3A LBD binder | Mdm2 MdmX PPI | Beta apoptosis | CSC inhib | Rh123 counter | others
OC(COc1ccc2cc(Br)ccc2c1)CN1CCCC1 (stereo not drawn) | 88 | n | n | n | n | x | n | MPTP abs DR=9.4;MPTP counter DR=n
CC(C)(C)C1CCC(OCC(O)CN2CCN(c3ccccc3)CC2)CC1 (stereo not drawn) | 85 | n | n | n | n | n | n | MPTP abs DR=n;MPTP counter DR=n
CN(C)S(=O)(=O)Oc1cccc(C(=O)Nc2ccc(Cl)c(Cl)c2)c1 | 96 | n | n | n | n | u | 91
CSc1ccc(CNC(=O)C2(C)CCCN(C(C)=O)C2)cc1 (stereo not drawn) | n | x | x | x | x | x | x
Cc1ccccc1N1CCN(C2CCCN(C(=O)CCC(F)(F)F)C2)CC1 (stereo not drawn) | n | n | n | n | n | n | x
CC1Sc2ccc(S(=O)(=O)N3CCC(C(=O)Nc4cccc(Cl)c4)CC3)cc2NC1=O (stereo not drawn) | 78 | n | n | n | n | n | 85
Fc1ccc(NC(=S)NC2CCN(Cc3ccccc3)CC2)cc1 | n | n | n | n | n | x | x
Fc1ccc(NC(=S)Nc2cccc(Cl)c2)cc1 | 86 | n | 13 | n | n | n | 97
COc1ccccc1C(=O)NCC(=O)OCc1nnc(-c2ccccc2)o1 | n | x | x | x | x | x | x
CCOC(=O)c1ccc(NC(=O)CCCN2C(=O)NC3(CCCC3)C2=O)cc1 | n | n | n | n | n | x | x
CCOC(=O)c1c(NC(=O)CSc2nnc(-c3ccccc3C)n2C)sc(C(C)=O)c1C | 84 | n | n | n | n | n | 67
O=C(c1cc(COc2ccc3ncccc3c2)on1)N1CCCC1 | 52.2 | n | n | n | n | n | 69.9
COc1ccc(NC(=O)c2cnn(-c3ccccc3)c2C)c(OC)c1 | n | n | n | n | n | n | x
C=Cc1ccc(Cn2nc(-c3ccc(C)cc3)ccc2=O)cc1 | 69 | n | n | n | n | n | 79
CSc1nc2ccc(NS(=O)(=O)c3cccc(Cl)c3Cl)cc2s1 | 60 | n | 16 | n | n | n | 64
C[C@H](CO)N1C[C@H](C)[C@H](CN(C)Cc2ccccc2)Oc2c(NC(=O)Nc3ccc(F)cc3)cccc2C1=O | n | n | n | n | n | n | x
CCOC(=O)c1c(NC(=O)CSc2nnc(-c3ccco3)o2)sc(C(C)=O)c1C | n | n | n | n | n | n | x
COc1ccccc1CN1CCc2c([nH]c3ccccc23)C1 | n | n | n | n | n | n | x
CC(NCc1cccc(OCc2ccccc2)c1)C(O)c1ccccc1 (stereo not drawn) | n | n | n | n | n | n | x
CCOC(=O)c1c(CN2CCN(CCO)CC2)n(C)c2cc(Br)c(OC)cc12 | 68 | n | n | n | n | n | n | MPTP abs DR=n;MPTP counter DR=n
CC(NC(=S)Nc1ccc(OC(F)F)cc1OC(F)F)C(C)(C)C (stereo not drawn) | 86 | n | n | n | n | n | 91
COc1ccccc1CNC(=O)COC(=O)c1cc(=O)c2ccccc2o1 | n | n | n | n | n | n | x
CCOC(=O)c1c(NC(=O)CSc2ncnc3ccccc23)sc(C(C)=O)c1C | 58 | n | n | n | n | n | n
O=C(Nc1ccccc1Cl)ON=C1c2ccccc2-c2ccccc21 | n | n | n | n | x | x | x
COC(=O)c1cc(NC(=O)c2cc(-c3ccc(C(F)(F)F)cc3)oc2C(F)(F)F)ccc1N1CCOCC1 | 88 | n | n | n | x | n | 69
SMILES | MPTP block | Gli-Sufu block | NR3A LBD binder | Mdm2 MdmX PPI | Beta apoptosis | CSC inhib | Rh123 counter | others
CNC(=O)/C(C#N)=C/c1cn(CC(=O)NCc2ccco2)c2ccccc12 | n | n | n | n | n | n | x
COc1ccccc1CNc1nc(NCc2cccs2)nc2ccsc12 | 78 | x | x | x | x | x | 93
Cc1oc(S(=O)(=O)N2CCCCC2)cc1NC(=O)Nc1ccc(F)cc1 | 77 | n | n | n | n | n | 87
CCOC(=O)C1=C(C)Nc2ccccc2N/C1=N\S(=O)(=O)c1ccccc1 | n | n | n | n | x | x | x
Cc1cccc(NC(=O)Nc2ccc3c(c2)CCC3)c1 | 80 | n | 16 | n | n | n | 77
CC(=O)NC(NC(=S)Nc1ccccc1Br)C(Cl)(Cl)Cl (stereo not drawn) | n | n | n | n | n | n | x
CCN(CC(=O)Nc1c(F)cccc1F)C(=O)c1ccc(Cl)c(S(=O)(=O)N2CCCCC2)c1 | n | n | n | n | n | n | x
CC(C)N(C(=O)Cn1cc(S(=O)(=O)CC(=O)NCCc2ccccc2)c2ccccc21)C(C)C | n | x | x | x | x | x | x
COc1ccccc1C/C(N)=N/OC(=O)COc1ccc(C)cc1 | n | n | n | n | n | n | x
O=C(Nc1ccccc1)OCCNC(=O)c1cccc(Cl)c1 | n | n | n | n | n | n | x
Cc1ccc(C)c(NC(=S)NC(NC(=O)OCc2ccccc2)C(Cl)(Cl)Cl)c1 (stereo not drawn) | 95 | n | 15 | n | n | n | 83
Cc1ccc(C(C)C)c(OCCNC(=O)c2ccccc2O)c1 | 88 | n | n | n | n | n | 83
Cc1ccc(CCNC(=O)C2CCC(CNc3c(N4CCC(C)CC4)c(=O)c3=O)CC2)cc1 (stereo not drawn) | n | n | n | n | n | n | x
CCOc1ccc(Nc2nc3ccccc3n2C)cc1 | n | n | n | n | n | n | x
COc1ccc(C(NC(=O)C2CCN(C/C=C/c3ccc(OC(C)=O)c(OC)c3)CC2)c2ccccn2)cc1 (stereo not drawn) | n | x | x | x | x | x | x
O=C1CSC(=Nc2ccccc2[N+](=O)[O-])N1 | n | n | n | n | n | x | x
COc1ccccc1CNc1nc(NCc2ccccc2SC)c2sccc2n1 | 85 | x | x | x | x | x | 84
NCCOc1ccccc1Cc1ccccc1 | 69 | n | n | n | n | n | n | MPTP abs DR=6.7;MPTP counter DR=n
Cc1ccc(-c2noc(C3CCN(S(=O)(=O)c4ccc5c(c4)OCCO5)CC3)n2)o1 | 52 | n | n | n | n | n | 64
NCCCC[C@H]1CN=C(N)N1CCCCC1CCCCC1 | 74.0 | n | n | n | n | n | n | MPTP abs DR=n;MPTP counter DR=n
O=C(c1ccccc1)c1ccc(Cn2cc(-c3ccccc3)nn2)cc1 | 85 | n | n | n | n | n | 99
CCC(=O)c1ccc(OCC(=O)NCC2COc3ccccc3O2)cc1 (stereo not drawn) | n | n | n | n | n | n | x
